Reference: the antibiotic and cytotoxicity screens of Wong et al. (2023)
The whole screen tested about 39,000 compounds, of which about 1,500 (3.8%) were called active. Only a selection was taken, and actives are over-represented in it overall.

Test system: HSkMC (human skeletal muscle cells)
Assay: cytotoxicity call (relative viability < 0.9)
Details: 10 µM

Structure (SMILES)	cytotoxicity call
C[C@H](CO)N1C[C@H](C)[C@@H](CN(C)Cc2ccncc2)OCCCC[C@H](C)Oc2ccc(NC(=O)Nc3ccc(C(F)(F)F)cc3)cc2C1=O	inactive
C[C@@H]1CCCCO[C@H](CN(C)C(=O)c2ccncc2)[C@H](C)CN([C@@H](C)CO)C(=O)c2cc(NC(=O)C3CCCCC3)ccc2O1	inactive
C[C@@H]1O[C@@H](O[C@H]2[C@H](O)[C@@H](O)[C@H](OC(=O)[C@]34CCC(C)(C)C[C@H]3C3=CC[C@H]5[C@@]6(C)CC[C@H](O[C@@H]7O[C@H](C(=O)O)[C@@H](O)[C@H](O)[C@H]7O)C(C)(C)[C@@H]6CC[C@@]5(C)[C@]3(C)CC4)O[C@@H]2CO)[C@H](O)[C@H](O)[C@H]1O	inactive
CC(=O)N1Cc2cc(C(=O)NCc3cccc(F)c3)nc(-c3cccc(C4=CCCCC4)c3)c2[C@H]1CCO	active
COc1ccc(CN(C)C[C@@H]2OCCCC[C@H](C)Oc3ccc(NC(=O)C4CCCCC4)cc3C(=O)N([C@@H](C)CO)C[C@H]2C)cc1	inactive
CC(C)NC(=O)N(C)C[C@@H]1Oc2ccc(NC(=O)CCN3CCOCC3)cc2CC(=O)N([C@@H](C)CO)C[C@@H]1C	inactive
COc1ccc(CN(C)C[C@@H]2OCCCC[C@@H](C)Oc3ccc(NC(=O)Nc4ccc(F)cc4)cc3C(=O)N([C@@H](C)CO)C[C@H]2C)cc1	inactive
Cc1noc(C)c1NC(=O)Nc1ccc2c(c1)C(=O)N([C@H](C)CO)C[C@@H](C)[C@@H](CN(C)Cc1ccc3c(c1)OCO3)OCCCC[C@@H](C)O2	inactive
COc1ccc(S(=O)(=O)Nc2ccc3c(c2)C(=O)N([C@H](C)CO)C[C@H](C)[C@@H](CN(C)Cc2ccc(Oc4ccccc4)cc2)O3)cc1	active
CCN1CCO[C@@]2(O)C=CC(=O)C=C12	inactive
C[C@@H]1CCCCO[C@H](CN(C)S(=O)(=O)c2cccs2)[C@@H](C)CN([C@@H](C)CO)C(=O)c2cc(NC(=O)Nc3ccc(C(F)(F)F)cc3)ccc2O1	active
C[C@H]1CN([C@@H](C)CO)C(=O)Cc2cc(NC(=O)Nc3ccc4c(c3)OCO4)ccc2O[C@H]1CN(C)Cc1ccc(C(F)(F)F)cc1	inactive
CCc1ccc(NC(=O)C2CCN(S(=O)(=O)c3c(C)[nH]c(=O)[nH]c3=O)CC2)cc1	inactive
COc1ccc(NC(=O)N(C)C[C@@H]2Oc3c(NC(=O)Nc4cccc5ccccc45)cccc3C(=O)N([C@H](C)CO)C[C@@H]2C)cc1	inactive
C[C@@H]1CN([C@H](C)CO)C(=O)c2cc(NC(=O)CCCN(C)C)ccc2O[C@H]1CN(C)Cc1ccncc1	inactive
C[C@@H]1CN([C@H](C)CO)C(=O)c2ccccc2-c2ccccc2CO[C@@H]1CN(C)Cc1ccccc1C(F)(F)F	inactive
C[C@@H]1CN([C@@H](C)CO)C(=O)c2cccc(NC(=O)Nc3ccc(C(F)(F)F)cc3)c2O[C@H]1CN(C)S(=O)(=O)c1ccc(Cl)cc1	inactive
CSc1ccc2c(c1)N(CCC1CCCCN1C)c1ccccc1S2.Cl (configuration not stated)	inactive
CC[C@@H](CO)NC(=O)c1ccc(N)cc1	inactive
COc1ccccc1NC(=O)N(C)C[C@@H]1OCc2ccccc2-c2c(n(C)c3ccccc23)C(=O)N([C@@H](C)CO)C[C@H]1C	inactive
NC[C@](O)(c1cccs1)C1CC1	inactive

Structure (SMILES)	cytotoxicity call
C/C=C/c1cccc(-c2nc(C(=O)NCc3ccc(OC)cc3)cc3c2[C@@H](CCO)N([S@@](=O)C(C)(C)C)C3)c1	inactive
NNCCc1ccccc1	inactive
C[C@@H]1CN([C@H](C)CO)C(=O)Cc2cc(NC(=O)Nc3ccc(F)cc3)ccc2O[C@@H]1CN(C)Cc1ccc(C(F)(F)F)cc1	active
C[C@@H]1CN([C@@H](C)CO)C(=O)CCCn2nncc2CO[C@H]1CN(C)C(=O)c1cc(-c2ccccc2)on1	inactive
C[C@@H]1CN([C@@H](C)CO)C(=O)c2cc(C#Cc3ccccc3F)cnc2O[C@@H]1CN(C)C(=O)Cc1cccnc1	inactive
CCOC(=O)c1c(CN2CCN(c3ccccc3C)CC2)n(-c2ccccc2)c2cc(Br)c(O)cc12	active
C[C@@H]1CN([C@@H](C)CO)C(=O)c2cc(-c3cccc(C(=O)N(C)C)c3)cnc2O[C@@H]1CN(C)C(=O)Cc1ccccn1	inactive
O=C(/C=C/c1ccc(O)c(O)c1)O[C@@H]1C[C@](OC(=O)/C=C/c2ccc(O)c(O)c2)(C(=O)O)C[C@@H](OC(=O)/C=C/c2ccc(O)c(O)c2)[C@H]1O	inactive
C[C@@H]1CN([C@H](C)CO)C(=O)c2cc(NC(=O)Nc3ccc(C(F)(F)F)cc3)ccc2O[C@@H]1CN(C)Cc1ccc(-c2ccccc2)cc1	active
CCO[C@H]1OC(C(=O)N2CCN(Cc3ccccc3)CC2)=C[C@@H](C)[C@@H]1CCCOC(=O)NCCCCCC(=O)NO	inactive
C[C@@H]1CN([C@@H](C)CO)C(=O)c2cc(NC(=O)Cc3cn(C)c4ccccc34)ccc2O[C@@H]1CN(C)Cc1ccc(Cl)c(Cl)c1	active
COc1ccc(S(=O)(=O)N(C)C[C@H]2Oc3c(NC(=O)Nc4c(C)noc4C)cccc3C(=O)N([C@@H](C)CO)C[C@@H]2C)cc1	inactive
O=C(C[C@@H]1CC[C@H]2[C@@H](COC[C@H](O)CN2C(=O)c2cccnc2)O1)NCc1ccc(-c2ccccc2)cc1	inactive
C[C@@H](O)C#Cc1ccc2c(c1)O[C@@H](CN(C)C(=O)C1CCCCC1)[C@@H](C)CN([C@@H](C)CO)S2(=O)=O	inactive
COCC(=O)N1C[C@@H](C)[C@@H](OC)CN(C)C(=O)c2ccc(NC(=O)Nc3cccc(F)c3)cc2OC[C@@H]1C	inactive
C=CCC[C@@H](Cc1ccc(F)cc1)C(=O)OC[C@@H](Cc1c[nH]c2ccccc12)NC(=O)[C@@H](CC=C)CC(=O)N[C@@H](CO)Cc1ccccc1	inactive
COc1ccc(S(=O)(=O)N[C@@H]2C=C[C@H](CC(=O)N3CCC(Cc4ccccc4)CC3)O[C@@H]2CO)cc1	inactive
O=C(N[C@H](c1ccc2ccccc2n1)c1cccs1)C1CCN(Cc2cccc(C(F)(F)F)c2)CC1	inactive
C/C1=C2/[N]([Co+][OH])[C@H]([C@H](CC(N)=O)[C@@]2(C)CCC(=O)NC[C@@H](C)OP(=O)(O)O[C@H]2[C@@H](O)[C@@H](n3cnc4cc(C)c(C)cc43)O[C@@H]2CO)[C@]2(C)N=C(/C(C)=C3N=C(/C=C4N=C1[C@@H](CCC(N)=O)C/4(C)C)[C@@H](CCC(N)=O)[C@]\3(C)CC(N)=O)[C@@H](CCC(N)=O)[C@]2(C)CC(N)=O	active
O=C1C=CC(=O)N1	active
C[C@@H]1CCCCO[C@@H](CN(C)Cc2ccc(Cl)c(Cl)c2)[C@H](C)CN([C@H](C)CO)C(=O)c2cc(NC(=O)NC3CCCCC3)ccc2O1	inactive

Structure (SMILES)	cytotoxicity call
COc1ccc(NC(=O)Nc2ccc3c(c2)C(=O)N([C@H](C)CO)C[C@H](C)[C@H](CN(C)S(=O)(=O)c2c(C)noc2C)OCCCC[C@@H](C)O3)cc1	inactive
C[C@H](CO)N1C[C@H](C)[C@@H](CN(C)C(=O)Nc2ccccc2)Oc2ccc(NS(C)(=O)=O)cc2C1=O	inactive
Cc1ccc(S(=O)(=O)N(C)C[C@@H]2OCCCC[C@H](C)Oc3ccc(NC(=O)Cc4ccccc4)cc3C(=O)N([C@@H](C)CO)C[C@H]2C)cc1	inactive
C[C@@H]1CN([C@@H](C)CO)C(=O)Cc2cc(NC(=O)Nc3ccc(C(F)(F)F)cc3)ccc2O[C@@H]1CN(C)Cc1ccc(Oc2ccccc2)cc1	active
C[C@@H]1CN([C@@H](C)CO)C(=O)CCCn2nncc2CO[C@H]1CN(C)C(=O)Nc1cccc(Oc2ccccn2)c1	inactive
COC12C(COC(N)=O)C3=C(C(=O)C(C)=C(N)C3=O)N1CC1NC12 (configuration not stated)	inactive
C[C@H]1CN([C@@H](C)CO)C(=O)Cc2cc(NS(=O)(=O)c3ccc(Cl)cc3)ccc2O[C@@H]1CN(C)Cc1ccc(Oc2ccccc2)cc1	active
C[C@H]1CN([C@@H](C)CO)S(=O)(=O)c2ccc(-c3cncnc3)cc2O[C@@H]1CN(C)C(=O)C1CCCCC1	inactive
C[C@@H]1CN([C@@H](C)CO)C(=O)c2cc(NC(=O)Nc3ccc(F)cc3)ccc2O[C@H]1CN(C)Cc1ccc(Cl)c(Cl)c1	inactive
O=C(N1CCOCC1)[C@]1(CCS(=O)(=O)c2ccccc2)N=C(c2ccc(OCCCO)cc2)O[C@@H]1c1ccccc1	inactive
C[C@@H]1CNC[C@H](C)N1	inactive
C=CCOC(=O)[C@@H]1[C@H]2C(=O)O[C@H](c3ccccc3)[C@H](c3ccccc3)N2[C@H](c2ccccc2OCCO)[C@@]12C(=O)Nc1ccc(I)cc12	inactive
C[C@H](CO)N1C[C@H](C)[C@H](CN(C)C(=O)NC2CCCCC2)OCc2ccccc2-c2c(n(C)c3ccccc23)C1=O	inactive
C[C@H](CO)N1C[C@H](C)[C@H](CN(C)C(=O)Nc2ccc(F)cc2)OCCCC[C@H](C)Oc2ccc(NS(=O)(=O)c3ccc(Cl)cc3)cc2C1=O	inactive
C[C@@H]1CN([C@@H](C)CO)S(=O)(=O)c2ccc(Br)cc2O[C@H]1CN(C)S(=O)(=O)c1ccccc1	inactive
COc1ccc(NC(=O)N(C)C[C@H]2OCCCC[C@H](C)Oc3ccc(NC(=O)Nc4ccc(F)cc4)cc3C(=O)N([C@H](C)CO)C[C@@H]2C)cc1	inactive
COc1ccc(CN(C)C[C@@H]2OCCCC[C@@H](C)Oc3ccc(NC(=O)Nc4cccc5ccccc45)cc3C(=O)N([C@H](C)CO)C[C@@H]2C)cc1	inactive
Cc1ccc(-c2csc(-c3ccc(CN)cc3)n2)cc1	active
C[C@H]1CN([C@@H](C)CO)C(=O)Cc2cc(NS(=O)(=O)c3ccc(Cl)cc3)ccc2O[C@@H]1CN(C)Cc1ccc(C(F)(F)F)cc1	active
Nc1cnc2ncc(N)cc2c1	inactive
